Experimental data reported in PubChem BioAssay (NCI).
This is part of a sample that, as a whole, favours compounds with a hit. Of some 83,000 tested, about 20% had one in any assay.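 Values shown are percent growth following 48 h exposure of cells in 96-well plates to a single concentration of compound; below 10 was considered active.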 A number with no mark means an inactive call. Calls of active or inactive are those of the source.

The compounds below were run on A549/ATCC NSCLC (assay: NCI-60 one-dose screen, 48 h (100 = growth as untreated, 0 = no growth, -100 = all killed)). Details: 10 µM unless noted.
Description: Growth inhibition of the A549/ATCC human Non-Small Cell Lung tumor cell line is measured as a screen for anti-cancer activity. Cells are grown in 96 well plates and exposed to the test compound for 48 hours. Compounds are tested at a single concentration, which is 10^-5 M for most compounds. The reported endpoint is percent growth (GI% or GIPRCNT), where numbers from 0 - 100% represent growth inhibition, and numbers from -100% - 0 represent cell death. For example, a value of 40 represents 60% growth inhibition. A value of 0 means no net growth occurred over the course of the experiment. A value of -40 indicates 40% of cells at the beginning of the experiment died by the end of the experiment. A value of -100 means all cells are dead at the end of the experiment.
NCI-60 Human Tumor Cell Lines Screen was performed using the standard one-dose NCI protocol, which is described in more detail at https://dtp.cancer.gov/discovery_development/nci-60/default.htm.
Compounds with GIPRCNT values below 10 were considered active. Activity score was based on GIPRCNT using the following formula: […]
Score is 0 for GIPRCNT values of 100 or above, 50 for GIPRCNT values of 0, and 100 for GIPRCNT values of -100.

**Q.** How did the growth turn out when `COc1cc(-c2cc(=O)oc3cc(O)ccc23)cc(OC)c1OC` was run?
**A.** Its growth is 90.1%.

**Q.** How did the growth turn out when `C1=C2CNCC3=Cc4ccc5ccccc5c4OC23Oc2c1ccc1ccccc21` was run?
**A.** The growth was 50.6%.

**Q.** How did the growth turn out when `COc1cc(/C=C/C(=O)c2c(C)oc3nc[nH]c(=O)c23)ccc1O` was run?
**A.** Its growth is 101%.

**Q.** With `CN1CCN(C(=O)OCc2nc3c(N4CCOCC4)nc(-c4ccccc4)nc3n2C)CC1` as the compound, how does the growth read?
**A.** Its growth is 6.44% (active).

**Q.** With `Cc1ccc(C(=O)Nc2ccccc2C(=O)N/N=C(\c2ccccc2)c2ccccn2)cc1` as the compound, how does the growth read?
**A.** The growth was 17.2%.

**Q.** Which growth does the source give for `CCOC(=O)c1ccc(Nc2ccnc(SCC(=O)c3ccc(C#N)cc3)n2)cc1` here?
**A.** Its growth is 60.6%.

**Q.** For `N#Cc1c(Nc2ccccc2)nn2cc(-c3nc4ccccc4s3)c(N)nc12`, which growth is on record?
**A.** The growth was 80.6%.

**Q.** With `COc1ccc(C2=C(c3ccccc3)c3ccc(OC(C)=O)cc3OC2(C)C)cc1` as the compound, how does the growth read?
**A.** The growth was 87.7%.

**Q.** Which growth does the source give for `Cc1nn(-c2ccccc2)c(N2CCOCC2)c1/C=N/N=c1\sc2ccccc2n1C` here?
**A.** Its growth is 87.7%.

**Q.** How did the growth turn out when `COc1cc2oc(-c3cccc(C(=O)Nc4ccc(Cl)cc4)c3)cc(=O)c2c(OC)c1OC` was run?
**A.** Its growth is 23.6%.

**Q.** Which growth does the source give for `CN1C(=O)N(C)C2NC(N/N=C/c3ccccc3)=NC21` (stereo not given) here?
**A.** The growth was 100%.

**Q.** With `CCNNC(=O)[C@@H]1[C@H](c2cc(OC)c(OC)c(OC)c2)c2cc3c(cc2[C@H](O)[C@H]1CO)OCO3` as the compound, how does the growth read?
**A.** Its growth is 9.99% (active).

**Q.** How did the growth turn out when `COc1ccc(C(=O)c2cc3c(N)c(C(=O)Nc4cccc(Cl)c4C)sc3nc2C)cc1` was run?
**A.** The growth was 13.2%.

**Q.** `COc1ccc(Cl)cc1NC(=O)c1c(NC(=O)C(F)(F)C(F)(F)F)sc2c1CCCCC2` was tested. Which growth did it give?
**A.** Its growth is 7.89% (active).

**Q.** Which growth does the source give for `CCC(C)C(N)C(=O)NNc1n[nH]c(=S)n1N` (stereo not given) here?
**A.** The growth was 102%.

**Q.** Which growth does the source give for `Nc1c(C(=O)Nc2cccc3ccncc23)sc2nc3c(cc12)C(=O)CCC3` here?
**A.** The growth was 38.6%.

**Q.** For `O=S(=O)(O)c1cc(O)c2c(N=Nc3ccc(Nc4ccccc4)c4c(S(=O)(=O)O)cccc34)cc(S(=O)(=O)O)cc2c1`, which growth is on record?
**A.** Its growth is 101%.

**Q.** `N/C(=N\N=C\c1cc2ccccc2[nH]1)N/N=C/c1cc2ccccc2[nH]1` was tested. Which growth did it give?
**A.** The growth was 101%.

**Q.** With `Cn1/c(=N/NC(N)=S)ccc2ccccc21` as the compound, how does the growth read?
**A.** The growth was 97.7%.

**Q.** With `O=c1nc2n(nc1/C=C/c1ccco1)CC(c1ccc(Cl)cc1)=NN2` as the compound, how does the growth read?
**A.** Its growth is 104%.

**Q.** With `O=C(OC(OC(=O)c1cc(Cl)cc(Cl)c1)c1cccc2ccccc12)c1ccccc1` (stereo not given) as the compound, how does the growth read?
**A.** Its growth is 92.6%.

**Q.** For `COc1ccc(-c2cnnc3c(-c4cccc(C(F)(F)F)c4)cnn23)cc1`, which growth is on record?
**A.** The growth was 63.5%.

**Q.** `O=C(N/N=C/c1cccnc1)c1ccccc1Nc1cccc(C(F)(F)F)c1` was tested. Which growth did it give?
**A.** The growth was 42.4%.

**Q.** `CCCOc1nc(SCCC)nc2c1cnn2-c1ccccc1` was tested. Which growth did it give?
**A.** Its growth is 100%.

**Q.** `CCCCCCCCOC(=O)c1ccc(O)c(OC)c1` was tested. Which growth did it give?
**A.** Its growth is 89.6%.

**Q.** With `C#CC(=O)Nc1cccc(Nc2nc3c(c(NCc4ccccc4)n2)CCCC3)c1` as the compound, how does the growth read?
**A.** The growth was -48.5% (active).

**Q.** How did the growth turn out when `CC(=O)N1c2ccccc2NC2=C(C(=O)N(Cc3ccccc3)C2(C)C)C1c1ccco1` (stereo not given) was run?
**A.** The growth was 22%.

**Q.** For `CN1CCN(c2ccc(NC3=C(Cl)C(=O)c4ncccc4C3=O)cc2C#N)CC1`, which growth is on record?
**A.** Its growth is 110%.

**Q.** `O=S(=O)(NCCNc1nccc(-c2c(-c3cccc(F)c3)nc3occn23)n1)c1cccc2ccccc12` was tested. Which growth did it give?
**A.** Its growth is 44.1%.

**Q.** For `COC(=O)C1NC(=S)N(c2ccc(Cl)cc2)C1/C=C/c1ccccc1` (stereo not given), which growth is on record?
**A.** Its growth is 98.1%.

**Q.** For `C#CCNC(=O)[C@H](Cc1ccccc1)NC(=O)[C@]12CC[C@@H](C(=C)C)[C@@H]1[C@H]1CC[C@@H]3[C@@]4(C)Cc5c([nH]c6ccccc56)C(C)(C)[C@@H]4CC[C@@]3(C)[C@]1(C)CC2`, which growth is on record?
**A.** Its growth is 84.7%.

**Q.** For `CN(Cc1ccccc1)c1nc(Cl)c(C2CC(c3ccc(Cl)cc3)=Cc3[nH][nH]c(=O)c32)s1` (stereo not given), which growth is on record?
**A.** Its growth is 107%.

**Q.** How did the growth turn out when `CCN1C(=O)N(CC)C2NC(SC)=NC21` (stereo not given) was run?
**A.** Its growth is 103%.

**Q.** Which growth does the source give for `COc1ccccc1/C=N/NC1=NC2C(N1)N(C)C(=O)N2C` (stereo not given) here?
**A.** The growth was 102%.

**Q.** Which growth does the source give for `CN1CCN(Cc2ccc(NC(=O)c3cncc(C#Cc4cnccc4C(F)(F)F)c3)cc2C(F)(F)F)CC1` here?
**A.** The growth was 94%.

**Q.** Which growth does the source give for `Cc1cccc(C)c1-c1cc(Cc2ccc(Cl)cc2)c(=O)[nH]n1` here?
**A.** Its growth is 37%.

**Q.** Which growth does the source give for `Nc1nnc2cc(Cl)ccc2n1` here?
**A.** The growth was 108%.

**Q.** Which growth does the source give for `COc1c(Cl)cc(Cl)c2ccc(C=C3C(=O)N(C)C(=O)N(C)C3=O)nc12` here?
**A.** Its growth is 111%.

**Q.** Which growth does the source give for `COc1ccc(-c2c[nH]c(C(=O)O)c2-c2cc(OC)c3c(c2OC)OCO3)cc1` here?
**A.** The growth was 103%.

**Q.** With `N#Cc1ccc(-c2ccc3c(c2)NC(=O)/C3=C\c2ccc[nH]2)cc1` as the compound, how does the growth read?
**A.** Its growth is 104%.
